Ins promoter up – insulin promoter activators in MIN6 cells, imaging, high-content screening, mouse beta cells; MIN6 insulin promoter-GFP reporter; active compounds read high; z-score at 5 µM; 0.3% of 190,000 active;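 active means z-score above 3 at 5 µM with at least 500 cells counted in the well; inconclusive means wells under 500 cells, flagged as cytotoxic or low count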
KCC2 mod – KCC2 cotransporter modulators, thallium flux, primary screen, cell-based, HEK293 KCC2, FluoZin-2 fluorescence, MLSMR; KCC2 cells, thallium flux FluoZin-2 fluorescence; B-score of Tl+ flux slope (higher = more flux/activation; lower = inhibition) at 10 µM; AID 1456, 2008; Solute carrier family 12 member 5 (Homo sapiens), Q9H2X9; 2.2% of 190,000 active;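 active means thallium flux slope and its plate-corrected score both differing from the plate sample mean at a set confidence after two filtering rounds, in either direction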;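 further: slope of fluorescence scaled to starting intensity during 10 to 20 s after thallium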
ROMK mod – ROMK potassium channel modulators, primary screen, cell-based, thallium flux, MLSMR library; ATP-sensitive inward rectifier potassium channel 1 (Homo sapiens), P48048; Tet-inducible ROMK, thallium flux fluorescence; actives lie on both sides; B-score at 10 µM; 2% of 130,000 active;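 active means signal ratio slope over the read window, or its plate-corrected B-score, at least 3 SD from the plate mean, either direction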;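 further: B-score of the F/F0 ratio slope over 7 to 12 s after thallium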
Target sequence (P48048 whole entry, looked up): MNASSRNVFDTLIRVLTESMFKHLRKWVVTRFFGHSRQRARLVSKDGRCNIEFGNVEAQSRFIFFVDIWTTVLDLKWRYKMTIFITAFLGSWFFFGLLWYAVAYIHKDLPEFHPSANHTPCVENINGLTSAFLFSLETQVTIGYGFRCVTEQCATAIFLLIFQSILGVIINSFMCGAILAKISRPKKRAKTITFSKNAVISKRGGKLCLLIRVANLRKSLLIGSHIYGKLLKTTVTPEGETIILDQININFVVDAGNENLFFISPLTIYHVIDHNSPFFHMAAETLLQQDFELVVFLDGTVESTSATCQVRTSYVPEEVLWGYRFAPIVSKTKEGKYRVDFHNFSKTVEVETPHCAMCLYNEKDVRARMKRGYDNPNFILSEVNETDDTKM
INS promoter inh – inhibitors of insulin promoter-driven GFP, primary screen, imaging, TRM-6 cells (human fetal islet line), eGFP reporter, cell count | reporter expression induced with tamoxifen | 0.9% of 130,000 active | inhibition, % at 2 µM | AID 1273, 2008;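 active means inhibition above the mean plus 3 SD, with well images judged a real hit on visual review, cut at about 60% in these data, passing the limit was not always enough; inconclusive means inhibition over the cutoff but images rejected on review; inactive means inhibition not above the cutoff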
WT yeast gro inh – growth inhibition of WT strain, primary screen, mitochondrial fusion inhibitor project, WT and mutant strains, chemical genetic; mitochondrial fusion phenotypic screen; inhibition, % at 10 µM; 2.1% of 190,000 active; AID 1362, 2008; in the data active means inhibition above about 58%; tested in S. cerevisiae
Lmaj promast – Leishmania major promastigote growth inhibition, primary screen | Leishmania major promastigotes, resazurin fluorescence viability | inhibition, % at 10 µM | 9% of 200,000 active; in the data active means inhibition above about 50%;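 further: promastigotes grown with compound for 44 hours at 28 °C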
An asterisk follows results filed as active; i = inactive; ? = inconclusive; . = not tested or not shown. Only some compounds are listed: those with a hit (about 12% of all), similar ones and a draw of the others.

SMILES	Ins promoter up	KCC2 mod	ROMK mod	INS promoter inh	WT yeast gro inh	Lmaj promast
O=C(Nc1ccccc1[N+](=O)[O-])c1cncc(Br)c1	-0.48	0.47	.	43	14	2
OCCNc1nc(-c2ccccc2)c2ccccc2n1	0.96	.	-0.68	-14	4	4
Cc1ccc(C(=O)N/C(=C\c2cccs2)c2nc3ccccc3[nH]2)cc1	-0.31	0.51	.	4	-11	7
CCCc1nc(SCC(=O)N2CCN(c3ccccc3)CC2)c2c(=O)n(C)c(=O)n(C)c2n1	0.15	0.026	.	.	0	-1
O=C(CN(c1ccccc1)S(=O)(=O)c1ccccc1)NCCSCc1ccco1	0.91	-0.83	0.4	-46	-19	68*
Cc1noc(C)c1CSc1nc2ccccc2c(=O)n1-c1ccc(Cl)cc1	0.09	.	-0.31	26	-7	18
COc1ccc(OC)c(-c2csc(NC(=O)CSc3ccccc3)n2)c1	0.05	-0.34	0.33	17	44	77*
Brc1cccc(-c2nnc3sc(CNCc4ccco4)cn23)c1	0.51	-0.36	.	.	7	4
CC(CC(=O)Nc1cc([N+](=O)[O-])ccc1Cl)c1ccccc1 (centres undefined)	0.84	-1.3	.	0	9	-7
CCCNC(=O)N1CCC(C(=O)c2ccc(Cl)cc2)CC1	3.8*	-1	.	29	-11	6
CN(C)/C=C(/C(=O)c1ccccc1)n1cncn1	.	0.5	-0.92	28	0	-3
O=C(CSc1nccc(=O)[nH]1)Nc1ccc(F)c(Cl)c1	-0.05	0.67	.	12	-3	-5
COc1cccc(-n2nnnc2SCC(=O)NCc2ccco2)c1	.	0.015	0.68	26	-8	-4
Cc1[nH]c2ccccc2c1/C=N/Nc1ccc([N+](=O)[O-])cc1S(=O)(=O)Nc1ccc(Cl)cc1	.	-1.2	0.4	-127	50	95*
CCOc1ccc(NC(=S)N/N=C(\C)Cc2ccc(OC)cc2)cc1	-0.5	2	-0.075	7	26	62*
C=CCNC(=S)NNC(=O)c1ccc(OCCC)cc1	-0.37	-0.29	0.76	-11	-17	4
COC(=O)CNC(=O)C(C)(C)Oc1ccc(Cl)cc1	.	.	1.4	13	-3	3
CC(C)C(=O)Nc1ccc(C(=O)N2CCCCCC2)cc1	?	0.54	-0.76	23	-1	0
C/C(=N\N1CCN(c2ccccc2)CC1)c1ccco1	0.12	-0.41	-0.0084	-18	0	23
CC(=O)Oc1cc2c(C(=O)NCCCN3CCOCC3)c(C)oc2c2ccccc12	0.12	-0.0044	.	.	-15	52*
Cc1ccc(/C=N/Nc2cc(C)nc(NCc3ccccc3)n2)cc1	-0.52	0.059	.	.	.	.
Cc1cc2c(cc1C)CSC(c1c(O)ccc3ccccc13)SC2	-0.6	-0.026	0.8	48	97*	36
Cn1c(=O)c2c(nc(SCCN3CCCCC3)n2Cc2ccc(Cl)cc2)n(C)c1=O	-1.4	.	-0.37	14	5	90*
CN1CCN(S(=O)(=O)c2ccc(NC(=O)c3csc4ccccc34)cc2)CC1	-0.38	0.39	.	24	1	56*
CC1CCCCN1CCCNC(=O)c1cc(Br)c(Br)[nH]1 (centres undefined)	-0.27	-0.61	-0.15	.	14	93*
SMILES	Ins promoter up	KCC2 mod	ROMK mod	INS promoter inh	WT yeast gro inh	Lmaj promast
O=C1CC(N(CCc2ccccc2)C(=S)Nc2ccccc2)C(=O)N1c1ccccc1 (centres undefined)	-0.31	0.54	0.084	-37	71*	29
COC(=O)c1[nH]c2ccc(Br)cc2c1NC(=O)C(C)N1CCN(C2CCCCC2)CC1 (centres undefined)	-0.45	0.036	.	.	-11	100*
COC(=O)Cc1ccc(N(Cc2ccccc2F)S(=O)(=O)c2ccc(Cl)cc2)cc1	-0.78	-1.2	-0.64	57	69*	-2
CN(C)C(=O)c1ccc2c(c1[N+](=O)[O-])C(=O)c1ccccc1C2=O	1.3	-0.85	-0.42	-3	45	33
O=C(NC1=C(Nc2ccc(Cl)cc2)C(=O)c2ccccc2C1=O)c1ccccc1	.	-1.6	-0.038	.	79*	78*
CC(=O)c1cc(CN2CCN(CCc3ccccc3)C(CCO)C2)cs1 (centres undefined)	-0.07	1.1	.	.	-18	77*
C=CCn1c(O)c(N=NC(=O)OCC)c2ccccc21	.	-0.53	-0.5	-13	-6	-6
O=C(CSc1nc2ccccc2[nH]1)Nc1c(F)cccc1F	1.3	-0.55	.	89*	-8	1

From PubChem BioAssay
